From ChEMBL document CHEMBL3433997, “St. Jude Leishmania screening dataset” (2016)

Key:
Type in all cases: functional
[1] = target: Solute carrier family 2, facilitated glucose transporter member 1 (Homo sapiens) (UniProt P11166); test: ST_JUDE_LEISH: Cytotoxicity at 2uM final concentration against transgenic Leishmania Mexicana promastigotes LmGLUT1 that are glucose transport deficient and complemented with the human glucose transporter GLUT1. Activity is measured by DNA content using SYBR green in vitro
Solute carrier family 2, facilitated glucose transporter member 1 (Homo sapiens), sequence (P11166 whole entry): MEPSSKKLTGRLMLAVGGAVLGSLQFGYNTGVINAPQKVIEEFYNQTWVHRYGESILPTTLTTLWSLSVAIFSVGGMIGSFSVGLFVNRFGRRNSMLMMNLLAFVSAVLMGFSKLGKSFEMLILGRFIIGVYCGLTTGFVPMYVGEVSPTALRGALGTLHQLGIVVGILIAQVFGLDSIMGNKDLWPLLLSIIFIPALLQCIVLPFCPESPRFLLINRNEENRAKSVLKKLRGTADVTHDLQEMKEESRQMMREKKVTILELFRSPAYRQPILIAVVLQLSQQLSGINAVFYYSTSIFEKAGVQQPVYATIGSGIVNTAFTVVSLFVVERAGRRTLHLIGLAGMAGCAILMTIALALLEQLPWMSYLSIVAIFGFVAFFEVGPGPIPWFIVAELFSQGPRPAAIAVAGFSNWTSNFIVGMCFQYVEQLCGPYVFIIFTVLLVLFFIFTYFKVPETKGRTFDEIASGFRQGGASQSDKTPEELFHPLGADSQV

[2] = target: Hexose transporter 1 (Plasmodium falciparum) (UniProt O97467); test: ST_JUDE_LEISH: Cytotoxicity at 2uM final concentration against transgenic Leishmania Mexicana promastigotes LmPfHT that are glucose transport deficient and complemented with the Plasmodium falciparum hexose transporter. Activity is measured by DNA content using SYBR green in vitro
[3] = target: Glucose transporter (Leishmania mexicana) (UniProt O61059); test: ST_JUDE_LEISH: Cytotoxicity at 2uM final concentration against transgenic Leishmania Mexicana promastigotes LmGT2 that are glucose transport deficient and complemented with the L. Mexicana glucose transporter 2. Activity is measured by DNA content using SYBR green in vitro

| Compound | inhibition [1] | inhibition [2] | inhibition [3] |
| --- | --- | --- | --- |
| CC(C)NCc1ccc(-c2cccc(NC(=O)c3ccc(Cl)cc3)c2)cc1 | 8.23% | 6.77% | 7.51% |
| CC(C)CCNC(=O)[C@@H]1[C@H]2C(=O)N(C3CCCCC3)C(=O)[C@H]2[C@H]2C=C[C@@H]3C(c4ccc(C(C)(C)C)cc4)=NO[C@@H]3N21 | 13.3% | 11.4% | 7.33% |
| COc1ccc(-c2cccc(NC(=O)c3ccc(C#N)cc3)c2)cc1CN1CCCC1 | 11.3% | 11.1% | 2.91% |
| Brc1cc2c(cc1C=NNc1nc(=Nc3ccccc3)[nH]c(=Nc3ccccc3)[nH]1)OCO2 | 3.97% | 3.42% | -2.12% |
| CC[C@H](C)CNC(=O)c1cccc(-c2cccc(CNCC3CNCCCO3)c2)n1 (stereo partly specified) | -0.08% | -0.61% | -0.09% |
| O=C(Nc1cccc(-c2ccc(CN3CCNCC3)cc2)c1)c1cccc(Cl)c1 | -0.47% | -1.87% | -2.68% |
| COc1ccc(-c2csc3ncnc(Cl)c23)cc1 | 5.44% | 5.72% | 4.99% |
| CCN(CC)CCN(Cc1ccc(-c2ccc(C(F)(F)F)cc2)cc1)C(=O)Cn1c(CCc2ccc(F)cc2)nc(=O)c2sccc21 | 2.57% | 1.22% | 2.92% |
| C=CCN(C(=O)c1ccc(Cl)c([N+](=O)[O-])c1)c1nc(-c2ccccc2)cs1 | 10.6% | 9.45% | 7.89% |
| Cc1nc(C)c(-c2ccc(C(=O)c3ccc(Cl)cc3)cc2)c(O)c1Cl | 8.16% | 10.4% | 9.25% |
| Cc1ccc(NC(=O)C(C)Sc2nnc(-c3ccccc3Br)[nH]2)cc1 (stereo unspecified) | -1.5% | -2.48% | -0.33% |
| CCc1cn2c3c(cc(C(=O)N[C@@H](Cc4ccccc4)[C@H](O)CNC4CC4)cc13)N(CC)S(=O)(=O)CC2 | -0.74% | -0.31% | 0.02% |
| COc1cccc(CN2CCC(C(=O)Nc3ccc(-c4nc5ccccc5[nH]4)cc3)CC2)c1 | 23.8% | 32.9% | 20.6% |
| Cc1ccc(C(=O)NC2CC2)cc1-c1ccc2c(cnn2S(=O)(=O)c2ccc(F)cc2)c1 | 3.39% | 3.78% | 0.4% |
| CS(=O)(=O)c1ccc(Nc2ncc(-c3ccc(S(C)(=O)=O)cc3)c(OCC(F)(F)F)n2)cc1 | 4.36% | 0.18% | 3.17% |
| CC(CNC(=N)c1cccc(C(=N)NCC(C)Oc2cccc(C3CCCCC3)c2)n1)Oc1cccc(C2CCCCC2)c1 (stereo unspecified) | 5.5% | 4.37% | 0.74% |

| Compound | inhibition [1] | inhibition [2] | inhibition [3] |
| --- | --- | --- | --- |
| Cn1nc(-c2ccc(NC(=O)Nc3cc(C(F)(F)F)ccc3F)cc2)c2cnc(NCCc3c[nH]cn3)nc21 | 3.35% | 3.29% | 2.46% |
| N#Cc1cccc(NC(=O)c2cccc(S(=O)(=O)NC3CCN(CC4CCCCC4)C3)c2)c1 (stereo unspecified) | 0.54% | 1.11% | 3.37% |
| COc1ccc(Nc2nc(NCc3ccco3)c3ccccc3n2)cc1 | 25.5% | 20% | 12.1% |
| Cc1cc(N(CCCN(C)C)Cc2cc(F)cc(F)c2)nc(Nc2ccc(Cl)cc2)n1 | -0.3% | 0.46% | 1.83% |
| CC1=NN(c2ccc(C)c(C)c2)C(=O)C1=NNc1cccc(-c2cccc(NC(=O)OC(C)(C)C)c2)c1O | 1.48% | 1.44% | 0.04% |
| COc1ccc2nccc(N3CCC(CCNCc4ccc5c(n4)NC(=O)CS5)CC3)c2c1 | 6.54% | 9.44% | 2.78% |
| CS(=O)(=O)Nc1cccc(-c2cnc3[nH]cc(-c4cc(N)cc(C(=O)O)c4)c3c2)c1 | 0.76% | 1.94% | -0.41% |
| COc1ccc(-c2ccc(NC(=O)c3ccc(F)cc3)cc2)cc1CN1CCCN(C)CC1 | 6.26% | 3.81% | 2.87% |
| Cc1cc2nc(-c3cc(Br)ccc3O)c(-c3cc(Br)ccc3O)nc2cc1C | -1.26% | -1.38% | -1.13% |
| Cc1[nH]n(-c2cccc(C(F)(F)F)c2)c(=O)c1-c1ccc(Cl)cc1 | 3.56% | 6.35% | 5.69% |
| CCOc1ccc(N(CC)S(=O)(=O)c2cc(Br)cc3c2N(C(=O)C2CC2)CC3)cc1 | 2.96% | 2.04% | 1.74% |
| CC[C@H]1CN(CCCC(=O)c2ccccc2)CC[C@H]1CCCc1ccnc2ccc(OC(=O)c3ccccc3)cc12 | 4.64% | 5.86% | 2.72% |
| COc1ccc2nccc(N3CCC(CCNCc4cc5c(cn4)OCCO5)CC3)c2n1 | -0.34% | 0.24% | 1.72% |
| CCN(CCCN1CCCCC1)c1cc(C)nc(Nc2cc(Br)ccc2C)n1 | -1.93% | -0.61% | -0.36% |
| Cn1ncc2c3c(CCN4CCC(NCc5cc6c(cn5)OCCO6)CC4)c(Cl)cnc3ccc21 | 1.09% | 1.93% | -0.85% |
| Cc1nc2ccc3ccc(CNc4ccc(C(=O)CC(CCC(=O)O)C(=O)O)cc4)cc3c2c(=O)[nH]1 (stereo unspecified) | -0.57% | -1.01% | -0.36% |
